Measurements reported in PubChem BioAssay AID1159580 (chemical genetic matrix, 2015).
Among all 5,500 compounds or so, about 2,000 (36%) were called active. Roughly 18% stayed inconclusive and do not appear here. No stated cut-off is given here; in the data, active means normalized growth mostly below about 0.91 (no sharp cut-off); inconclusive means no clear call, values can overlap the other calls; inactive means mostly above about 0.92. The list shows a part of the results.

Experiment: chemical genetic growth profiling, strain panel (AID 1159580);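 further: tested at 20 µM; growth read once vehicle control cultures reached saturation at 30 °C; 1 = growth at the plate median or of vehicle wells; lower values mean less growth of the strain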
Details: S. cerevisiae deletion strains, growth OD
[1] = locus YDL101C, strain DUN1, active compounds read low
[2] = locus YHR030C, strain SLT2, active compounds read low

Measured: normalized growth

CCOC(=O)CNc1ccc(F)cc1
inactive: locus YAL013W, strain DEP1, active compounds read low 0.995 | locus YBR229C, strain ROT2, active compounds read low 0.989 | [1] 1.02 | locus YDL134C, strain PPH21, active compounds read low 0.977 | locus YDR150W, strain NUM1, active compounds read low 1.02 | locus YEL061C, strain CIN8, active compounds read low 1.01 | locus YGR078C, strain PAC10, active compounds read low 0.991 | [2] 0.989 | locus YHR087W, strain rtc3, active compounds read low 1.01 | locus YJL187C, strain SWE1, active compounds read low 1 | locus YJR043C, strain POL32, active compounds read low 0.988 | locus YJR075W, strain HOC1, active compounds read low 0.99 | locus YLR039C, strain RIC1, active compounds read low 0.953 | locus YLR058C, strain SHM2 (second series), active compounds read low 0.983 | locus YLR085C, strain ARP6, active compounds read low 0.986 | locus YLR262C, strain YPT6, active compounds read low 0.975 | locus YML094W, strain GIM5, active compounds read low 1.04 | locus YMR219W, strain ESC1, active compounds read low 0.997 | locus YMR263W, strain SAP30, active compounds read low 0.983 | locus YNL128W, strain TEP1, active compounds read low 0.98 | locus YNL153C, strain GIM3, active compounds read low 1.01 | locus YNL298W, strain CLA4 (second series), active compounds read low 0.974 | locus YNL322C, strain KRE1, active compounds read low 0.999 | locus YNR030W, strain Alg12, active compounds read low 1.03 | locus YPL055C, strain LGE1, active compounds read low 1.02 | locus YPL241C, strain CIN2, active compounds read low 0.977 | locus YPR135W, strain CTF4, active compounds read low 0.965

N#C/C(=N/Nc1ccc(F)cc1)S(=O)(=O)c1ccc(Cl)cc1
inactive: locus YAR019C, strain CDC15, active compounds read low 0.976 | locus YBL105C, strain PKC1, active compounds read low 0.97 | locus YBR135W, strain CKS1, active compounds read low 0.965 | locus YBR136W, strain MEC1, active compounds read low 0.969 | locus YBR160W, strain CDC28, active compounds read low 0.965 | locus YDL017W, strain CDC7, active compounds read low 0.972 | locus YDL028C, strain MPS1, active compounds read low 0.971 | [1] 0.974 | locus YDL108W, strain KIN28, active compounds read low 0.957 | locus YDL132W, strain cdc53, active compounds read low 0.966 | locus YDL214C, strain PRR2, active compounds read low 0.94 | locus YDR052C, strain DBF4, active compounds read low 0.964 | locus YDR054C, strain cdc34, active compounds read low 0.976 | locus YDR226W, strain ADK1, active compounds read low 0.963 | locus YDR477W, strain SNF1, active compounds read low 0.961 | locus YER123W, strain YCK3, active compounds read low 0.922 | locus YER133W, strain GLC7, active compounds read low 0.968 | locus YFL009W, strain cdc4, active compounds read low 0.978 | locus YFL029C, strain CAK1, active compounds read low 0.973 | locus YFR003C, strain YPI1, active compounds read low 0.974 | locus YFR019W, strain FAB1, active compounds read low 0.912 | locus YFR028C, strain CDC14, active compounds read low 0.959 | locus YGR040W, strain KSS1, active compounds read low 0.94 | locus YGR052W, strain FMP48, active compounds read low 0.952 | locus YGR092W, strain DBF2, active compounds read low 0.912 | [2] 0.982 | locus YHR079C, strain IRE1, active compounds read low 0.993 | locus YHR082C, strain KSP1, active compounds read low 0.994 | locus YHR205W, strain SCH9, active compounds read low 0.907 | locus YIL147C, strain SLN1, active compounds read low 0.976 | locus YJL095W, strain BCK1, active compounds read low 0.926 | locus YJL128C, strain PBS2, active compounds read low 0.942 | locus YJL157C, strain FAR1, active compounds read low 0.953 | locus YJR016C, strain ILV3, active compounds read low 0.977 | locus YJR066W, strain TOR1 (second series), active compounds read low 0.924 | locus YJR066W, strain TOR1, active compounds read low 0.996 | locus YKL048C, strain ELM1, active compounds read low 0.932 | locus YKL067W, strain YNK1, active compounds read low 0.96 | locus YKL101W, strain HSL1, active compounds read low 0.93 | locus YKL193C, strain SDS22, active compounds read low 0.978 | locus YKL203C, strain TOR2, active compounds read low 0.99 | locus YLR113W, strain HOG1, active compounds read low 0.941 | locus YLR133W, strain CKI1, active compounds read low 0.942 | locus YLR403W, strain SFP1, active compounds read low 0.899 | locus YML070W, strain DAK1, active compounds read low 0.939 | locus YMR001C, strain CDC5, active compounds read low 0.975 | locus YMR205C, strain PFK2 (second series), active compounds read low 0.96 | locus YMR277W, strain FCP1, active compounds read low 0.979 | locus YNL006W, strain LST8, active compounds read low 0.989 | locus YNL020C, strain ARK1, active compounds read low 0.946 | locus YNL161W, strain CBK1, active compounds read low 0.966 | locus YNL183C, strain NPR1, active compounds read low 0.988 | locus YNL207W, strain RIO2, active compounds read low 0.969 | locus YNL222W, strain SSU72, active compounds read low 0.977 | locus YNL307C, strain MCK1 (second series), active compounds read low 0.912 | locus YOL078W, strain AVO1, active compounds read low 0.97 | locus YOL136C, strain PFK27, active compounds read low 0.905 | locus YOR061W, strain CKA2, active compounds read low 0.979 | locus YOR119C, strain RIO1, active compounds read low 0.998 | locus YOR231W, strain MKK1, active compounds read low 0.953 | locus YOR329C, strain SCD5, active compounds read low 0.975 | locus YPL031C, strain PHO85, active compounds read low 0.954 | locus YPL153C, strain RAD53, active compounds read low 0.956 | locus YPL204W, strain HRR25, active compounds read low 0.904 | locus YPL209C, strain IPL1, active compounds read low 0.975 | locus YPL256C, strain CLN2, active compounds read low 1.01 | locus YPR025C, strain CCL1, active compounds read low 0.974 | locus YPR106W, strain ISR1, active compounds read low 0.975 | locus YPR111W, strain DBF20, active compounds read low 0.969 | strain NNK1, active compounds read low 0.972 | strain TSCII, active compounds read low 0.966
